# Results as given in PubChem BioAssay (NCI).
# Compounds without any hit were thinned out: in the full panel of roughly 83,000, 20% have a hit.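 Interpretation: 100, growth as untreated; towards 0, rising growth inhibition; 0, no net growth; 0 to -100, cell death. Compounds scoring below 10 were considered active.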 Active and inactive are the calls of the source.
# System: HL-60(TB) leukemia
# Assay: NCI-60 one-dose screen, 48 h (100 = growth as untreated, 0 = no growth, -100 = all killed)
# Conditions: 10 µM unless noted
row,SMILES,growth
1,CO[C@H]1/C=C/C=C/C=C/C[C@H](OC(=O)[C@@H](C)NC(=O)C2CCCCC2)[C@H](C)[C@@H](O)/C(C)=C\CCC2=CC(=O)C=C(NC(=O)C1)C2=O,-26.6% (active)
2,NNc1cccc([N+](=O)[O-])c1,6.4% (active)
3,Cc1c(NC(=O)OC[C@@H]2COCCN2)cn2ncnc(Nc3ccc4c(cnn4Cc4cccc(F)c4)c3)c12,-25.6% (active)
